For part of these data: Measured potencies and affinities stand elsewhere. Calls of active or inactive are those of the source. The rule behind the calls is not given here.

In general, AC50 refers to the midpoint of the concentration-response curve, whichever way the signal moves.
Throughout, for efficacy: 0% is about no effect.

The conditions of one experiment: Ebola virus entry assay, green fluorescence channel.
As for `CCC(=O)c1ccc2c(c1)N(CCCN(C)C)c1ccccc1S2`, the efficacy was 153% (inactive).
Still for that read-out and setting: the figure for `CN(CCCN1c2ccccc2CCc2ccccc21)CC(=O)c1ccc(Cl)cc1` is 78.9% (inactive); for `CC(=O)NC(Cc1ccccc1)C(=O)O` (stereo not drawn) it is 29.9% (inactive).
With `CC1(C)[C@H](C(=O)O)N2C(=O)C[C@H]2S1(=O)=O`, the efficacy was 90.1% (inactive).
`CCc1cccc(N(C)C(N)=Nc2cccc3ccccc23)c1`: the efficacy was 108% (inactive).
Same read-out and setting: the figure for `CN(C)c1ccc(C(=C2C=CC(=[N+](C)C)C=C2)c2ccccc2)cc1` is -236% (inactive).
With `COC(=O)C1=C(C)NC(C)=C(C(=O)OCCCN2CCC(c3ccccc3)(c3ccccc3)CC2)C1c1cccc([N+](=O)[O-])c1` (stereo not drawn), the efficacy is -179% (inactive).
Still for that read-out and setting: the same measure for `C[C@@H]1CCC[C@H](C)N1CCCC(O)(c1ccccc1)c1ccccn1` (stereo partly drawn): 81.9% (inactive); for `COc1ccc(/C=C/C(=O)c2ccc(OC)cc2OC)cc1`: 38.6% (inactive); for `c1cc(CN2CCCCC2)cc(OCCCNc2nc3ccccc3s2)c1`: 69.1% (inactive).
In the case of `CC(C)COCC(CN(Cc1ccccc1)c1ccccc1)N1CCCC1` (stereo not drawn), the efficacy was -190% (inactive).
The same measure, in the same setting: the figure for `Cc1ccc(N(CC2=NCCN2)c2cccc(O)c2)cc1` is 66% (inactive); for `CC(C)(C)c1ccc(C(=O)CCCN2CCC(OC(c3ccccc3)c3ccccc3)CC2)cc1` it is 47.5% (inactive).
The same measure, in the same setting: the same measure for `CCN(CC)CCNc1ccc(CO)c2sc3ccccc3c(=O)c12`: 47.9% (inactive).
On the same count and under the same terms, the same measure for `CC(Oc1c(Cl)cccc1Cl)C1=NCCN1` (stereo not drawn): 76.8% (inactive); for `CN(C)CC/C=C1\c2ccccc2Sc2ccc(Cl)cc21`: -98.3% (inactive); for `CN(C)CCOC(c1ccccc1)c1ccccc1`: 60.8% (inactive).
Consider `O=c1c(-c2ccccc2)c1-c1ccccc1`, for which the efficacy was 22% (inactive).
Turning to `CCN(CC)CCOC(=O)C(c1ccccc1)C1CCCCC1` (stereo not drawn), the efficacy was -237% (inactive).
The same measure, in the same setting: the same measure for `CCN(CC)CCOc1ccc(/C(=C(\Cl)c2ccccc2)c2ccccc2)cc1`: -182% (inactive); for `OC(C#CCN1CCCC1)(c1ccccc1)c1ccccc1`: 80.1% (inactive); for `Cc1nc(C2CCCCC2)c(-c2ccc(S(N)(=O)=O)c(F)c2)o1`: 44.4% (inactive).
The same measure, in the same setting: the same measure for `CC1CCCCN1CCCOC(=O)c1ccc(OC2CCCCC2)cc1` (stereo not drawn): 86.1% (inactive); for `CCC(C(=O)OCCN1CCOC(c2ccccc2)C1C)c1ccccc1` (stereo not drawn): 88.5% (inactive); for `CN1CCCC(n2nc(Cc3ccc(Cl)cc3)c3ccccc3c2=O)CC1` (stereo not drawn): 78.3% (inactive).
On to `CN1CCC(N(Cc2cccs2)c2ccccc2)CC1`, for which the efficacy is 53.5% (inactive).
The same measure, in the same setting: the same measure for `CSc1ccc(/C=C2/C(C)=C(CC(=O)O)c3cc(F)ccc32)cc1`: 33.8% (inactive); for `O=C(CCN1CCN2CCCC2C1)N1c2ccccc2Sc2ccc(Cl)cc21` (stereo not drawn): 163% (inactive); for `NC(=O)C1(N2CCCCC2)CCN(CCCN2c3ccccc3CCc3ccc(Cl)cc32)CC1`: -222% (inactive).
Turning to `CCN(CCCCOC(=O)c1ccc(OC)c(OC)c1)C(C)Cc1ccc(OC)cc1` (stereo not drawn), the efficacy is 112% (inactive).
On the same count and under the same terms, the figure for `CCCCNc1ccc(C(=O)OCCN(C)C)cc1` is 66.1% (inactive); for `CCCCCCOC(=O)NC(=N)c1ccc(NCc2nc3cc(C(=O)N(CCC(=O)OCC)c4ccccn4)ccc3n2C)cc1` it is 128% (inactive); for `Oc1c(Cl)cc(Cl)c2cccnc12` it is 73.4% (inactive).
For `CN1CCN(C2=Nc3ccccc3Sc3ccc(Cl)cc32)CC1`, the efficacy was 66% (inactive).
On the same count and under the same terms, the same measure for `CN(C)C/C=C(/c1ccc(Br)cc1)c1cccnc1`: 51.4% (inactive).
Still for that read-out and setting: the same measure for `Cc1cccc(N(C)C(=S)Oc2ccc3c(c2)C2CCC3C2)c1` (stereo not drawn): 40.9% (inactive); for `COC(=O)C1=C(C)NC(C)=C(C(=O)OC(C)(C)CN(C)CCC(c2ccccc2)c2ccccc2)C1c1cccc([N+](=O)[O-])c1` (stereo not drawn): 39.5% (inactive).
On to `COCC(=O)O[C@]1(CCN(C)CCCc2nc3ccccc3[nH]2)CCc2cc(F)ccc2[C@@H]1C(C)C`, for which the efficacy is -180% (inactive).
On the same count and under the same terms, the same measure for `CCCCCCCCCCCCCCCCCCNC(=O)OC1CCN(C(=O)OC[C@H](COC(=O)N(Cc2cccc[n+]2CC)C(=O)c2ccccc2OC)OC)CC1`: -117% (inactive).

For the next experiment the following is noted: Ebola virus entry assay, blue channel fluorescence.
For `CCC(=O)c1ccc2c(c1)N(CCCN(C)C)c1ccccc1S2`, the AC50 was 20 µM (active).
On the same count and under the same terms, the figure for `CN(CCCN1c2ccccc2CCc2ccccc21)CC(=O)c1ccc(Cl)cc1` is 22.4 µM (active).
In the case of `CC(=O)NC(Cc1ccccc1)C(=O)O` (stereo not drawn), the result was inactive.
Take `CC1(C)[C@H](C(=O)O)N2C(=O)C[C@H]2S1(=O)=O`: the AC50 is 15.8 µM (active).
In the case of `CCc1cccc(N(C)C(N)=Nc2cccc3ccccc23)c1`, the AC50 is 20 µM (active).
Regarding `CN(C)c1ccc(C(=C2C=CC(=[N+](C)C)C=C2)c2ccccc2)cc1`, the AC50 was 0.891 µM (active).
As for `COC(=O)C1=C(C)NC(C)=C(C(=O)OCCCN2CCC(c3ccccc3)(c3ccccc3)CC2)C1c1cccc([N+](=O)[O-])c1` (stereo not drawn), the concentration at half-maximal activity (AC50) was 2.82 µM (active).
The same measure, in the same setting: the figure for `C[C@@H]1CCC[C@H](C)N1CCCC(O)(c1ccccc1)c1ccccn1` (stereo partly drawn) is 25.1 µM (active); for `COc1ccc(/C=C/C(=O)c2ccc(OC)cc2OC)cc1` it is 39.8 µM (active).
Take `c1cc(CN2CCCCC2)cc(OCCCNc2nc3ccccc3s2)c1`: the AC50 is 12.6 µM (active).
For `CC(C)COCC(CN(Cc1ccccc1)c1ccccc1)N1CCCC1` (stereo not drawn), the concentration at half-maximal activity (AC50) was 2.82 µM (active).
Turning to `Cc1ccc(N(CC2=NCCN2)c2cccc(O)c2)cc1`, the concentration at half-maximal activity (AC50) is 35.5 µM (active).
As for `CC(C)(C)c1ccc(C(=O)CCCN2CCC(OC(c3ccccc3)c3ccccc3)CC2)cc1`, the half-maximal activity concentration (AC50) is 7.94 µM (active).
For the compound `CCN(CC)CCNc1ccc(CO)c2sc3ccccc3c(=O)c12`, the AC50 was 17.8 µM (active).
Same read-out and setting: the figure for `CC(Oc1c(Cl)cccc1Cl)C1=NCCN1` (stereo not drawn) is 39.8 µM (active); for `CN(C)CC/C=C1\c2ccccc2Sc2ccc(Cl)cc21` it is 3.16 µM (active).
For `CN(C)CCOC(c1ccccc1)c1ccccc1`, the concentration at half-maximal activity (AC50) is 20 µM (active).
Still for that read-out and setting: the figure for `O=c1c(-c2ccccc2)c1-c1ccccc1` is 39.8 µM (active); for `CCN(CC)CCOC(=O)C(c1ccccc1)C1CCCCC1` (stereo not drawn) it is 2.82 µM (active); for `CCN(CC)CCOc1ccc(/C(=C(\Cl)c2ccccc2)c2ccccc2)cc1` it is 1.58 µM (active).
Still for that read-out and setting: the figure for `OC(C#CCN1CCCC1)(c1ccccc1)c1ccccc1` is 39.8 µM (active); for `Cc1nc(C2CCCCC2)c(-c2ccc(S(N)(=O)=O)c(F)c2)o1` it is 39.8 µM (active).
Take `CC1CCCCN1CCCOC(=O)c1ccc(OC2CCCCC2)cc1` (stereo not drawn): the half-maximal activity concentration (AC50) is 8.91 µM (active).
Same read-out and setting: the same measure for `CCC(C(=O)OCCN1CCOC(c2ccccc2)C1C)c1ccccc1` (stereo not drawn): 22.4 µM (active); for `CN1CCCC(n2nc(Cc3ccc(Cl)cc3)c3ccccc3c2=O)CC1` (stereo not drawn): 3.16 µM (active); for `CN1CCC(N(Cc2cccs2)c2ccccc2)CC1`: 3.55 µM (active).
For the compound `CSc1ccc(/C=C2/C(C)=C(CC(=O)O)c3cc(F)ccc32)cc1`, the result was inactive.
On to `O=C(CCN1CCN2CCCC2C1)N1c2ccccc2Sc2ccc(Cl)cc21` (stereo not drawn), for which the concentration at half-maximal activity (AC50) is 11.2 µM (active).
On the same count and under the same terms, the same measure for `NC(=O)C1(N2CCCCC2)CCN(CCCN2c3ccccc3CCc3ccc(Cl)cc32)CC1`: 3.98 µM (active).
Take `CCN(CCCCOC(=O)c1ccc(OC)c(OC)c1)C(C)Cc1ccc(OC)cc1` (stereo not drawn): the AC50 is 20 µM (active).
On to `CCCCNc1ccc(C(=O)OCCN(C)C)cc1`, for which the AC50 is 20 µM (active).
Turning to `CCCCCCOC(=O)NC(=N)c1ccc(NCc2nc3cc(C(=O)N(CCC(=O)OCC)c4ccccn4)ccc3n2C)cc1`, the concentration at half-maximal activity (AC50) is 3.55 µM (active).
Still for that read-out and setting: the same measure for `Oc1c(Cl)cc(Cl)c2cccnc12`: 39.8 µM (active); for `CN1CCN(C2=Nc3ccccc3Sc3ccc(Cl)cc32)CC1`: 39.8 µM (active).
On the same count and under the same terms, the same measure for `CN(C)C/C=C(/c1ccc(Br)cc1)c1cccnc1`: 39.8 µM (active); for `Cc1cccc(N(C)C(=S)Oc2ccc3c(c2)C2CCC3C2)c1` (stereo not drawn): 39.8 µM (active).
In the case of `COC(=O)C1=C(C)NC(C)=C(C(=O)OC(C)(C)CN(C)CCC(c2ccccc2)c2ccccc2)C1c1cccc([N+](=O)[O-])c1` (stereo not drawn), the half-maximal activity concentration (AC50) was 14.1 µM (active).
`COCC(=O)O[C@]1(CCN(C)CCCc2nc3ccccc3[nH]2)CCc2cc(F)ccc2[C@@H]1C(C)C`: the concentration at half-maximal activity (AC50) is 2.24 µM (active).
Still for that read-out and setting: the figure for `CCCCCCCCCCCCCCCCCCNC(=O)OC1CCN(C(=O)OC[C@H](COC(=O)N(Cc2cccc[n+]2CC)C(=O)c2ccccc2OC)OC)CC1` is 39.8 µM (active).

The values are drawn from PubChem BioAssay (NCATS).
